Screening results: PubChem, Broad Institute
Tg IFNy HTS = inhibitors of Toxoplasma gondii growth with IFN-gamma | Toxoplasma gondii growth in IFN-gamma-treated host cells; hits give low values | activity change, negative = inhibition, % (test concentration not listed) | 3.8% of 69,000 active | AID 1259416; in the data active = activity change below about -70%, passing the limit was not always enough;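 also: host cells are HeLa cells infected with Toxoplasma gondii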
* hit, by the source's call; i = inactive; ! = not confirmed by another sample. Many of the other results were omitted from the sample, so hits are more common in it than they were.

SMILES	Tg IFNy HTS
CC(C)(C)c1oc(C(N)=O)cc1CN1CCCC(O)(CO)C1 (stereo unspecified)	-41.1
C[C@H]1CCCCO[C@H](CN(C)C(=O)CCC(F)(F)F)[C@@H](C)CN([C@@H](C)CO)C(=O)c2cc(NC(=O)C3CCCCC3)ccc2O1	-8.6
Cc1cccc(Nc2nc(C(=O)NCc3ccc(C)o3)nc3ccccc23)c1	-51.0
CC(C)n1nc(CNS(C)(=O)=O)c2c1CN(C(=O)NC1CC1)CC2	-24.3
Cc1cccc(S(=O)(=O)N2CCc3c(CNc4ncccn4)nn(C)c3C2)c1	2.4
CC(C)C(=O)Nc1ncnc2nc[nH]c12	-51.5
Cc1ccc(CN2CCC(CNC(=O)Cn3c4ccccc4c4cnn(C)c(=O)c43)C2)cc1 (stereo unspecified)	21.3
Cc1nn(Cc2nc(-c3ccc(NC(=O)c4ccccc4)cc3)oc2C)c(C)c1C	-92.8*
CC(C)CN1C(=O)CCC12CCC(NC(=O)c1cnccn1)CC2 (stereo unspecified)	-2.3
CCOc1ccc(-c2nc(Cn3nnc(C(=O)Nc4cc(F)ccc4C)c3C)c(C)o2)cc1	73.0
Cc1ccc(S(=O)(=O)N(C)C[C@H]2Oc3cc(C#CC4CCCC4)ccc3S(=O)(=O)N([C@@H](C)CO)C[C@H]2C)cc1	-131.8*
O=C(NCCCCc1ccccc1)c1ccccc1	-81.9*
COC(=O)c1cccc(C(=O)N2Cc3cnc(CC(C)C)nc3C2)c1	5.7
COc1nc(N)nc2c1ncn2[C@@H]1O[C@H](CO)[C@@H](O)[C@@H]1O	14.4
Cc1ccc(C(=O)Nc2nccnc2C(=O)N2CCC(N3CCCCC3)CC2)cc1	-4.5
Cc1cc(C(=O)NCCc2c[nH]c3ccccc23)c2c(=O)n(C)c(=O)n(C)c2n1	37.1
CC(=O)N1C[C@@H]2CN(C(=O)C(C)C)c3ccccc3[C@H]2C1	112.0
Cc1nn(C(C)C)c(C)c1CN(C)C(=O)CCc1cn2ccccc2n1	3.7
O=C(Cn1ncc2c(N3CCN(c4ccccn4)CC3)ncnc21)Nc1ccc(F)c(Cl)c1	183.9
CCn1c(-c2cc(NC(=O)c3cncc(Br)c3)n[nH]2)cc2c(OC)cccc21	-96.6*
Nc1c(C(=O)c2ccccc2)oc2nc3c(c(-c4ccco4)c12)CCc1ccccc1-3	72.9
CCc1c(C)[nH]n2c(=O)cc(Cc3ccc(F)cc3)nc12	-102.5*
CCOC(=O)c1nc(Nc2ccc(F)c(Cl)c2)c2ccccc2n1	-51.2
CO[C@H]1C(=O)[C@@]2(C)[C@H]([C@@H](OC(=O)c3ccccc3)[C@@]3(O)C[C@H](OC(=O)[C@H](O)[C@@H](NC(=O)OC(C)(C)C)c4ccccc4)C(C)=C1C3(C)C)[C@]1(OC(C)=O)CO[C@@H]1C[C@H]2OC	-78.8*
O=C(C1CCCCC1)N1CCc2c([nH]c3ccccc23)C1c1ccc(F)cc1 (stereo unspecified)	-75.3*
SMILES	Tg IFNy HTS
Cc1nn(C)cc1-c1ccnc(N(C)Cc2ccsc2)n1	12.1
Cc1cccc(C(=O)N2CC[C@H]3[C@@H]2CCN3c2ncccn2)n1	-4.1
CCN1c2ccc(C)cc2C(=O)NC12CCN(C(=O)Cc1ccccc1)CC2	-6.5
Cc1cnccc1CN(C)Cc1ccc(-n2ccnc2)cc1	-13.6
COc1cc(COC2CN(C(=O)c3c4c(nn3C)CCCC4)CC(=O)N(C(C)C)C2)cc(OC)c1 (stereo unspecified)	-43.5
O=c1c(Cl)c(Oc2ccccc2)cnn1-c1ccccc1	71.6
Cc1cccc(C(=O)Nc2ccc(-c3nc(Cn4cc(C)cn4)c(C)o3)cc2)c1	-87.1*
CC(=O)CCc1c(C)c2cccc(C)c2[nH]c1=O	25.3
COc1ccc(C(C)C)cc1S(=O)(=O)N1CCC(O)(c2ccccc2)C1 (stereo unspecified)	-23.2
CN1C(=O)c2cc(NC(=O)c3cccc(F)c3)ccc2OC[C@@H]2O[C@H](CC(=O)NCC3CCCCC3)CC[C@@H]21	-22.7
CCc1ccccc1NC(=O)c1c(O)c2cccnc2n(-c2cccc(F)c2)c1=O	-104.4*
CCOC(=O)c1nc(Nc2ccc(OC)c(Cl)c2)c2ccccc2n1	-76.9*
Cc1ccccc1N(CC(=O)NCCc1ccccc1)C(=O)c1ccc(N2CCCC2)nc1	-16.5
O=C(Nc1ccc(F)cc1F)c1c(O)c2cccnc2n(-c2ccccc2)c1=O	-43.7
CCCN1C[C@@H]2Cc3c(c(-c4cccc(OC)c4)nn3C)[C@H]2C1	1.9
COc1c(C)c2c(c(O)c1C/C=C(/C)CCC(=O)O)C(=O)OC2	-76.7*
COc1ccc(-c2cc3c(=O)n(Cc4nc(-c5ccc(OC(C)C)cc5)oc4C)ccn3n2)cc1	-54.1
N#Cc1c(N2C[C@@H]3NCCO[C@H]3C2)c(F)cc2c(=O)c(C(=O)O)cn(C3CC3)c12	-86.2*
Cc1nc(-c2cccc(F)c2)sc1CCNS(=O)(=O)c1ccc(Cl)cc1	23.4
COc1ccc(-c2nc(CN(c3ccccc3)S(=O)(=O)c3ccccc3)c(C)o2)cc1	-41.4
C=CCNC(=O)C1(Cc2cccc(-c3cncnc3)c2)CCN(C(=O)c2cnccn2)CC1	-93.4*
Cc1ccc(NC(=O)CC(=O)N2CCCC2c2c(C)noc2C)c(C)c1 (stereo unspecified)	4.3
Cc1ccccc1C1(O)CCN(Cc2c(C)n(C)n(-c3ccccc3)c2=O)C1 (stereo unspecified)	-5.9
Cn1c(CNC(=O)C2CCC2)nc2c1CN(S(=O)(=O)c1ccc(F)cc1)CC2	-16.4
C[C@]12CC[C@@H]3c4ccc(OS(=O)(=O)O)cc4CC[C@H]3[C@@H]1CCC2=O	1.3
SMILES	Tg IFNy HTS
CC(C)n1nccc1NC(=O)CN1CCc2nc(-c3ccc(C(F)(F)F)cc3)sc2C1	193.9
CCOC(=O)c1[nH]c(C)c(CN(Cc2ccc(OC)cc2)C(=O)c2cc3ccc(OC)cc3[nH]2)c1C	31.8
CC(C)c1nc(CCNC(=O)c2ccc3cc[nH]c3c2)cs1	-35.0
CCOc1ccccc1CC(=O)N1C[C@H]2C[C@H](O)[C@H](O)C[C@H]2C1	-6.4
COc1cccc(-n2c(=O)c(C(=O)Nc3cc(C)ccc3F)c(O)c3cccnc32)c1	29.4
CC(=O)c1[nH]c(C)c(C(=O)N2CCCC(CO)(CCc3ccccc3)C2)c1C (stereo unspecified)	6.1
O=C(c1ccccc1)N1CCc2c([nH]c3ccccc23)C1c1ccc(Cl)cc1 (stereo unspecified)	-99.2*
O=C(c1cccc(Cl)c1)N1CCc2c([nH]c3ccccc23)C1c1cccnc1 (stereo unspecified)	-81.8*
COCCN1CCOCC12CCN(Cc1cnc[nH]1)CC2	3.7
CSc1ccc(C2c3[nH]c4ccccc4c3CCN2C(=O)C2CC2)cc1 (stereo unspecified)	73.7
Cc1cc(Nc2ncnc3c2CCN(C(=O)c2ccn[nH]2)C3)n[nH]1	-9.4
Cc1ccc(C2=NC3(CCN(CC(=O)Nc4cc(C)cc(C)c4)CC3)NC2=O)cc1	68.8
COc1ccccc1CNC(=O)c1c(O)c2cccnc2n(-c2ccc(F)cc2)c1=O	-73.9*
COc1ccc(-c2nc(C)c(CCNC(=O)c3ccc(Cl)cc3)s2)cc1OC	81.3
CSc1nc(N)nc(COc2ccccc2Cl)n1	47.2
CO[C@@H]1CN(C)C(=O)c2cc(NS(=O)(=O)c3cn(C)cn3)ccc2OC[C@@H](C)N(Cc2cccc(C(F)(F)F)c2)C[C@H]1C	-11.8
C[C@@H]1CCCCO[C@@H](CN(C)Cc2ccncc2)[C@@H](C)CN([C@H](C)CO)C(=O)c2cc(NS(=O)(=O)c3ccc(Cl)cc3)ccc2O1	132.0
CCCN1C(=O)CCc2cc(NC(=O)Cc3ccc(OC)cc3)ccc21	140.6
Cc1ccoc1C(=O)NCC1CCN(Cc2ccc3nonc3c2)C1 (stereo unspecified)	-3.3
CN1CCOCC2(CCCN(C(=O)Cc3ccsc3)C2)C1 (stereo unspecified)	2.6
COc1cccc(CN(Cc2ccccn2)Cc2ccnc3ccccc23)c1OC	-1.7
O=C(c1ccoc1)N1CCC2(CC1)Nc1cccnc1NC2=NCc1ccccc1	47.8
Cc1cnn(Cc2nc(-c3ccc(NC(=O)c4cc(F)cc(F)c4)cc3)oc2C)c1	87.3
Cc1cnccc1-c1cn(C)nc1-c1cccc(CNC(=O)Cc2cccnc2)c1	-19.3
CC1=CCC=CC1C(=O)Nc1ccc2c(c1)CCC(=O)N2 (stereo unspecified)	-49.6
CN(C)C1CCN(Cc2cccc(C(=O)Nc3cccc(CO)c3)c2)C1 (stereo unspecified)	27.4
Cc1ccc(-c2nnc(-c3nc(NCCc4ccco4)c4ccccc4n3)o2)cc1	361.9
